The text below walks through data of PubChem BioAssay.

Several values for one entry are separate records, joined by “and”; a condition that tells them apart may be missing. Equal values may be shown once. Activity calls are given as the source filed them. Unless noted, no stated cut-off is given here; in the data, active means inhibition above about 80%; inactive means the rest.

Test [1] in a line: kinase inhibitors against Plasmodium liver-stage infection, cell-based, known kinase inhibitor set, luminescence, hepatoma host viability (AID 624392; call rule not given here;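 further: infected cells incubated roughly two days before readout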). Particulars: Plasmodium liver stage in hepatoma cells, luciferase luminescence, concentration not given here; liver cell % of control: measured here: host liver cell viability; parasite % of control: stronger effect = lower value.
Test [2] in a line: LFS_MB_1R medulloblastoma cell growth inhibition, synergistic combos for chromothripsis tumors, cisplatin or BGB combos (AID 1671452).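 Further: cells exposed for 96 hours before readout.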 Particulars: LFS_MB_1R medulloblastoma cells, stronger effect = higher value.
Test [3] can be described thus: CRL2098 osteosarcoma cell growth inhibition, synergistic combos for chromothripsis tumors, BGB or cisplatin IC20 combos (AID 1671454).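 Further: cells exposed for 96 h before readout; 0% = vehicle DMSO and 100% = killing by high DMSO.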 Particulars: CRL2098 osteosarcoma cells, drug combinations, stronger effect = higher value.
A short description of test [4]: HD-MB03 medulloblastoma cell growth inhibition, synergistic combos for chromothripsis tumors, BGB or cisplatin IC20 combos (AID 1671455; in the data active means inhibition above about 83%;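 further: 0% = vehicle DMSO and 100% = high DMSO as cytotoxic control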). Conditions: HD-MB03 medulloblastoma cells, stronger effect = higher value.
A short description of test [5]: UWB1.289 ovarian carcinoma cell growth inhibition, synergistic combos for chromothripsis tumors, BGB or cisplatin combos (AID 1671456).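 Further: cells exposed to compound for four days; 0% = vehicle DMSO and 100% = killing by high DMSO.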 Conditions: UWB1.289 ovarian carcinoma cells, stronger effect = higher value.
Test [6] is described as follows: LFS_MB_2R medulloblastoma cell growth inhibition, synergistic combos for chromothripsis tumors, cisplatin combos (AID 1671457).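 Further: cells exposed to compound for four days before readout.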 Particulars: LFS_MB_2R medulloblastoma cells, stronger effect = higher value.
A short description of test [7]: UWB1.289_BRCA1 ovarian cancer growth, cell-based, BGB or cisplatin combinations (AID 1671459). Particulars: UWB1.289 BRCA1 ovarian carcinoma, drug combinations, stronger effect = higher value.
Test [8] can be described thus: human astrocyte viability loss, single and combined drugs, cytotoxicity control for chromothriptic childhood tumor combination screen, cell-based, BGB or cisplatin IC20 combos (AID 1671460).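 Further: cells exposed to compounds for 96 hours before viability readout; 0% = vehicle and 100% = killing control.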 Conditions: Human astrocytes, drug combinations, stronger effect = higher value.
Test [9] can be described thus: viability rescue of complex I mutant cybrids, primary screen, cell-based, galactose medium, ATP luminescence (AID 1645843;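 active means z-score of at least 1.8 in each of two replicates, scored against plate mean and spread of sample wells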;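 further: positive z means more ATP and so rescue of galactose-driven cybrid death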). Conditions: complex I mutant cybrid cells, 72 h, stronger effect = higher value.
Test [10] concerns the target NAD(+) hydrolase SARM1 (Homo sapiens) (UniProt Q6SZW1). The test is described as follows: SARM1 TIR NADase inhibitors, cell lysate, NAD-Glo luminescence (AID 1508614;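 active means compound whose remaining NAD level is above about 45 nM, limit read from the data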). Particulars: SAM-TIR HEK293T lysate NADase, at 1 µM, stronger effect = higher value.
Test [11] in a line: phospholipid biosynthesis inhibitors in animal cells, primary screen, cell-based, LOPAC library, screen 4 (AID 1347384; call rule not given here). Particulars: phospholipid biosynthesis inhibition screen, at 10 µM.
Setting [12] is: measured here: combination with BGB IC40, at 0.05 µM.
Where [13] appears, read: measured here: combination with cisplatin, at 0.5 µM.
Where [14] appears, read: measured here: combination with cisplatin, at 5 µM.
Setting [15] is: measured here: combination with BGB at IC20, at 0.5 µM.
Setting [16] is: measured here: combination with cisplatin at IC20, at 0.5 µM.
[17] abbreviates: measured here: combo with BGB at IC20, at 0.5 µM.
The mark [18] stands for this setting: measured here: combo with cisplatin at IC20, at 0.5 µM.
Where [19] appears, read: measured here: inhibition with BGB combination, at 0.05 µM.
The mark [20] stands for this setting: measured here: inhibition with cisplatin combination, at 0.05 µM.
The mark [21] stands for this setting: BGB combination, concentration series, at 5 µM.
[22] abbreviates: cisplatin combination, concentration series, at 5 µM.
Where [23] appears, read: measured here: combo with BGB IC20, at 0.5 µM.
Setting [24] is: measured here: combo with cisplatin IC20, at 0.5 µM.

NAD(+) hydrolase SARM1 (Homo sapiens), sequence (Q6SZW1 whole entry, looked up): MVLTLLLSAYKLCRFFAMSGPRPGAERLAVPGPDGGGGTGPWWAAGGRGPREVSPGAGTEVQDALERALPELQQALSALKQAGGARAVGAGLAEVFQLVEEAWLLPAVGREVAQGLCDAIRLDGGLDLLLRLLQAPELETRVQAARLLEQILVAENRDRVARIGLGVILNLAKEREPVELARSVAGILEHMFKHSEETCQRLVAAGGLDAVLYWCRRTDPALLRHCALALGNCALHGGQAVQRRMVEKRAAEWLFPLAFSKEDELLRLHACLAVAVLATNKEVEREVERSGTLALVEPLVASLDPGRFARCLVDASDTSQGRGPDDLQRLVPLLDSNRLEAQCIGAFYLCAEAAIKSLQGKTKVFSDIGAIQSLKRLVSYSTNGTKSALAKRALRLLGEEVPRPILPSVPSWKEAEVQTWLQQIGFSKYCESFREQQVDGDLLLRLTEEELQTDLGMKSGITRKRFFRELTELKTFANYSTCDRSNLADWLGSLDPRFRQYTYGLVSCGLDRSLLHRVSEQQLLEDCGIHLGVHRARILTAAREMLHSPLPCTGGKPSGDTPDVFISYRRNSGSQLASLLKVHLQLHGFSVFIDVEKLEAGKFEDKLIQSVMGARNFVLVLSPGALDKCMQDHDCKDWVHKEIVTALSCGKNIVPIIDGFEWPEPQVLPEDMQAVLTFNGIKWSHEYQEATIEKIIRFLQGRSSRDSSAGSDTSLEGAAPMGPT

Consider `O=C(O)c1ccc2c(c1)nc(Nc1cccc(Cl)c1)c1ccncc12`, for which, in [1], the liver cell % of control was 84.7% and 84.9% and 89.8%; the parasite % of control is 247% (inactive) and 142% (inactive) and 94.6% (inactive).

On to `Cc1ccc2nc(NCCN)c3ncc(C)n3c2c1`, for which the inhibition in test [2] (at 0.5 µM) is 1.37% (inactive); in test [2] (setting [12]), -13.1%; in test [2] (setting [13]), -5.04%; in [2] (setting [14]), 83.6%; in test [3] (at 0.5 µM) it was -21.4% (inactive); in [3] (setting [15]), 13.8%. Moreover, the inhibition in test [3] (setting [16]) was -60.3%; in test [4] (at 0.5 µM) it was -5.33% (inactive); in test [4] (setting [17]) it was -7.44%; in test [4] (setting [18]), -1.09%; in test [5] (at 0.5 µM) it was -4.12% (inactive); in test [5] (setting [19]), -17.4%. In addition, the inhibition is -11.7% in test [5] (setting [20]); -14.5% (inactive) in test [6] (at 0.5 µM); -10.3% in test [6] (setting [13]); 15.9% in [6] (setting [14]); 91.7% in test [7] (setting [21]); 1.55% (inactive) in test [7] (at 0.5 µM). Besides, the inhibition in [7] (setting [22]) is 76.1%; in test [8] (at 0.5 µM), -0.35% (inactive); in [8] (setting [23]) it was 0.763%; in [8] (setting [24]), 2.83%.

On to `CCCCCCCCCCCC(CC1OC(=O)C1CCCCCC)OC(=O)C(CC(C)C)NC=O` (stereo not drawn), for which the z-score in [9] is -1.84 (inactive).

With `C[C@H]1[C@H](OC(=O)CCC(=O)O)O[C@@H]2O[C@@]3(C)CC[C@H]4[C@H](C)CC[C@@H]1[C@@]24OO3`, the remaining NAD in test [10] was 10 nM (inactive).

For the compound `O=C(O)[C@H](Cc1c[nH]c2ccccc12)N1C(=O)c2ccccc2C1=O`, the inhibition is -21% (inactive) in test [2] (at 0.5 µM); -49.9% in test [2] (setting [12]); -9.64% in [2] (setting [13]); -81.2% in test [2] (setting [14]); -82% (inactive) in test [3] (at 0.5 µM); -46.6% in test [3] (setting [15]). Moreover, the inhibition in [3] (setting [16]) is -131%; in test [4] (at 0.5 µM), -20.5% (inactive); in test [4] (setting [17]), -26.8%; in test [4] (setting [18]) it was -27.1%; in test [5] (at 0.5 µM), -10.8% (inactive); in [5] (setting [19]) it was -20.2%. Besides, the inhibition was -43.5% in test [5] (setting [20]); -17.3% (inactive) in test [6] (at 0.5 µM); -13% in test [6] (setting [13]); -8.45% in test [6] (setting [14]); -11.5% in test [7] (setting [21]); -15.7% (inactive) in [7] (at 0.5 µM). The inhibition is -28.9% in test [7] (setting [22]), -2.94% (inactive) in [8] (at 0.5 µM), -8.01% in test [8] (setting [23]) and 4.01% in test [8] (setting [24]).

`CN(C)CCN1C(=O)c2cccc3cc(N)cc(c23)C1=O`: the inhibition was -23% (inactive) in test [2] (at 0.5 µM); -41.2% in test [2] (setting [12]); -45% in test [2] (setting [13]); 16.5% in test [2] (setting [14]); -63% (inactive) in test [3] (at 0.5 µM); -22.2% in test [3] (setting [15]). The inhibition is -129% in test [3] (setting [16]); 1.51% (inactive) in [4] (at 0.5 µM); -11.9% in test [4] (setting [17]); 14.4% in [4] (setting [18]); -5.91% (inactive) in test [5] (at 0.5 µM); -1.98% in test [5] (setting [19]). Besides, the inhibition is -18.9% in test [5] (setting [20]); -25.1% (inactive) in test [6] (at 0.5 µM); -29.2% in [6] (setting [13]); -2.51% in test [6] (setting [14]); 38.8% in test [7] (setting [21]); -2.87% (inactive) in [7] (at 0.5 µM). Moreover, the inhibition is 37.9% in test [7] (setting [22]), 2.38% (inactive) in test [8] (at 0.5 µM), -2.82% in test [8] (setting [23]) and -2.98% in [8] (setting [24]).

In the case of `CN(C)c1ccccc1CN1CCCN(Cc2ccccc2N(C)C)C1c1ccncc1`, in [11], the compound was classed as inactive.

As to `Nc1ccccc1NC(=O)c1ccc(CNc2nccc(-c3cccnc3)n2)cc1`, the inhibition in test [2] (at 0.5 µM) is 42.2% (inactive); in test [2] (setting [12]) it was -27.8%; in test [2] (setting [13]), 50.9%; in test [2] (setting [14]) it was 96.3%; in test [3] (at 0.5 µM), -11.6% (inactive); in [3] (setting [15]), -25.1%. In addition, the inhibition was 19.9% in test [3] (setting [16]); 40.8% (inactive) in test [4] (at 0.5 µM); 31.4% in test [4] (setting [17]); 76.7% in test [4] (setting [18]); 27.8% (inactive) in test [5] (at 0.5 µM); -18.3% in test [5] (setting [19]). The inhibition is -16.7% in test [5] (setting [20]); 36.6% (inactive) in test [6] (at 0.5 µM); 45.3% in [6] (setting [13]); 98.8% in [6] (setting [14]); 114% in test [7] (setting [21]); 29.1% (inactive) in test [7] (at 0.5 µM). The inhibition in [7] (setting [22]) was 120%; in test [8] (at 0.5 µM), 24.5% (inactive); in test [8] (setting [23]), 21.7%; in test [8] (setting [24]) it was 17.1%.

In general, inhibition refers to the drop in the measured response relative to a control, in per cent.
